Assay outcomes from PubChem.
CYP2C9 act = increases human cytochrome P450 2C9 activity; P11712; recombinant CYP2C9, luciferin-H conversion, luminescence; stronger effect = higher value; factor 1 = untreated enzyme, 0 = blocked; activation factor at 5 µM; actives 1.4% (n = 96,000);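 active = activation factor of 2 or more for CYP2C9 at a 5 µM dose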;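 also: 0 = sulfaphenazole-blocked wells and 1 = vehicle-only wells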
D1 allo mod = allosterically modulates the human D1 dopamine receptor; actives 5.9% (n = 58,000); AID 641; P21728; B-score at 10 µM; HEK293 D1, CRE-luciferase, dopamine EC30 potentiation; actives deviate in either direction;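 active = luminescence count or its row- and column-corrected plate score outside the 99.7% band of the plate's sample wells, on either side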
Target sequence (P21728 whole entry, looked up): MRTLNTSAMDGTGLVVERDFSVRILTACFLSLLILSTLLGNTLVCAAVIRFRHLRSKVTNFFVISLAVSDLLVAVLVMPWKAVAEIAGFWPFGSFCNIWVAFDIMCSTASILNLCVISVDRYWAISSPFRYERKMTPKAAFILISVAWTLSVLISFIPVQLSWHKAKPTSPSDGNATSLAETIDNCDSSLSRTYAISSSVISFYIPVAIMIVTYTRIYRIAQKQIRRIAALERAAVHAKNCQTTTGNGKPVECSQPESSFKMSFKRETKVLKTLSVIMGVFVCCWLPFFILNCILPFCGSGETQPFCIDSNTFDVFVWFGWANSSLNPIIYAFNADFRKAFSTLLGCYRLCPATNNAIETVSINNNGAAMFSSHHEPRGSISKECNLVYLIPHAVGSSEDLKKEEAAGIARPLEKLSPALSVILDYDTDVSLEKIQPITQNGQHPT
CYP2C19 inhib = blocks human cytochrome P450 2C19 | inhibition, % at 5 µM | P33261 | CYP2C19 Supersomes, luciferin-H EGE luminescence, 30 min | actives 21% (n = 96,000);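 active = CYP2C19 inhibition above a set limit at 5 µM in the primary screen, cut at about 50% in these data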;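 also: plate controls were negative control wells for no effect and 2.5 mM tranylcypromine positive control for full effect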
CYP2C9 inh = inhibitors of human CYP2C9; actives 20% (n = 96,000); inhibition, % at 5 µM; AID 777; P11712; CYP2C9 Supersomes, luciferin-H conversion, luminescence;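 active = blocking of liver enzyme CYP2C9 beyond about 50% at 5 µM, limit read from the data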
CYP2C19 activ = activators of human cytochrome P450 2C19. P33261. recombinant CYP2C19, luciferin-H EGE luminescence; stronger effect = higher value; 0 = fully inhibited enzyme, 1 = untreated enzyme. activation factor at 5 µM. 96,000 tested, under 10 active;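 active = activation factor of at least 2 at 5 µM in the primary screen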;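 also: 0 = wells with 2.5 mM tranylcypromine and 1 = vehicle-only wells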
DAT uptake mod = changed human dopamine transporter uptake under cocaine IC80; Q01959; LLC-PK1 hDAT cells, [14C]-dopamine uptake with cocaine IC80; actives deviate in either direction; B-score at 10 µM; actives 1.3% (n = 110,000); AID 449768;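 active = Z score or B-score, a plate-position-corrected score, falls beyond the plate's 99.7% confidence bounds, in either direction; inactive = both scores lie inside the 99.7% bounds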;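 also: scored against the spread of the other compound wells on the same plate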
D1 PAM confirm = confirmation of human D1 dopamine receptor allosteric modulators. shares compounds with D1 allo mod. HEK293 D1 CRE-luciferase, dopamine EC30 potentiation; stronger effect = higher value. luminescence at 10 µM. actives 88% (n = 2,200);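 active = luminescence in either of two replicates above the same-plate mean plus 3 SD of the low-dose dopamine control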
D1 no dopamine = D1 (human) signaling in absence of dopamine | shares compounds with D1 allo mod | HEK293 D1 CRE-luciferase, luminescence, no dopamine; stronger effect = higher value | luminescence at 10 µM | actives 0.8% (n = 1,900) | AID 646; in the data active = luminescence above about 3900
Isoprot counter = isoproterenol response counter-screen activity for D1 modulators. shares compounds with D1 allo mod. calls only at 10 µM. HEK293 D1 CRE-luciferase, isoproterenol EC30 counter-screen. actives 63% (n = 2,200);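 active = luminescence in either replicate above plate mean of wells with a partly effective reference agonist dose plus 3 SD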;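 also: isoproterenol raises cAMP through native beta-adrenoceptor Gs so signal bypasses D1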
An asterisk follows results filed as active; i = inactive; / = no result shown; + = active, no number. Compounds with a hit are over-represented: about 28% of the library has one in this group of screens.

SMILES | CYP2C9 act | D1 allo mod | CYP2C19 inhib | CYP2C9 inh | CYP2C19 activ | DAT uptake mod | D1 PAM confirm | D1 no dopamine | Isoprot counter
CCOc1ccccc1C1CC(=O)NC2=C1C(=O)CC(C)(C)C2 (stereo unspecified) | 0.9 | 3.3* | 21.1 | 13.4 | 0.8 | -0.12 | 5416 | 1524 | i
CCOC(=O)C1=CN(C)C=C(C(=O)OCC)C1c1ccsc1 | 0.6 | 5.78* | 43.5 | 39.8 | 0.6 | -0.571 | 4896 | 1708 | i
Cc1ccc(-c2cc(-c3ccc(F)cc3)nc(N)c2C#N)o1 | 0.5 | 14.9* | 39.1 | 52.2* | 0.6 | 0.356 | 26016* | 2012 | +
CCc1ccc(NC2=NC(C(=O)NC3CCCCC3)CC(=O)N2)cc1 (stereo unspecified) | 1.2 | -0.188 | -17.2 | -24.1 | 1.2 | 0.00976 | / | / | /
O=c1[nH]c2ccc(S(=O)(=O)N3CCCCC3)cc2[nH]c1=O | / | / | / | / | / | -1.7 | / | / | /
N#CCN1CCN(CC(=O)Nc2ccc(OCc3ccccc3)cc2)CC1 | 0.6 | / | 21.7 | 43.6 | 0.8 | -0.73 | / | / | /
O=C(CSc1nnnn1Cc1ccccc1)c1ccccc1 | 0.9 | 4.03* | 74.3* | 14.9 | 0.3 | -1.4 | 5880* | 1460 | i
O=C1c2cnc3nc(SCc4ccccc4)nn3c2CC2c3ccccc3CCN12 (stereo unspecified) | 0.8 | / | -8.7 | 17.2 | 1.1 | -0.224 | / | / | /
COc1ccc(-c2noc(COc3ccc(C)c(C)c3)n2)cc1OC | 0.6 | 4.51* | 72.7* | 37.0 | 0.3 | 0.295 | 9288* | / | +
Cc1ccc2nc(C3CCN(C(=O)c4ccco4)CC3)[nH]c2c1 | 0.7 | 0.0239 | 6.2 | 26.3 | 0.9 | -1.54 | / | / | /
CCCC(=O)Nc1cccc(NC(=O)c2ccccc2Br)c1 | 0.9 | / | 18.0 | 7.9 | 0.8 | 0.387 | / | / | /
CCC(=O)n1nc(-c2cccnc2)nc1NCc1ccc(OC)cc1 | 0.4 | 10.9* | 72.9* | 61.4* | 0.3 | 0.0263 | 7416* | 1672 | i
COC(=O)c1ccc(Oc2cc(C)nc(SC)n2)cc1 | 0.3 | 5.35* | 86.2* | 72.1* | 0.1 | 0.462 | 15492* | 1728 | +
Cc1ccc(Nc2nnc(SCn3nnc4ccccc4c3=O)s2)cc1 | 0.9 | / | 17.6 | 5.9 | 0.8 | -0.856 | / | / | /
CC(C)C1C(C#N)=C(N)Oc2n[nH]c(-c3ccccc3)c21 (stereo unspecified) | / | 3.81* | / | / | / | -0.141 | 13728* | 1660 | i
CCOC(=O)c1sc(NC(=O)c2cc(-c3ccccc3)nc3ccccc23)c(C#N)c1C | 0.5 | / | 4.6 | 49.0 | 1 | -0.23 | / | / | /
CC(NC(=O)C1CCC(=O)N1Cc1ccc(F)cc1)c1ccc2c(c1)OCCO2 (stereo unspecified) | 0.9 | 2.13* | 1.5 | 12.7 | 1 | -1.32 | 5700 | 1736 | i
CCOC(=O)c1c(-c2cccs2)csc1NC(=O)CSc1ncn[nH]1 | 0.1 | 3.35* | 86.1* | 94.7* | 0.1 | -0.793 | 11080* | 2064 | i
COc1ccc(-c2noc(COc3ccc4ccccc4c3Br)n2)cc1OC | 0.8 | 3.74* | 49.0 | 24.1 | 0.5 | 1.75 | 8636* | 1540 | i
COc1cc(CCc2ccc3c(c2)OCO3)oc(=O)c1 | / | / | / | / | / | 1.81 | / | / | /
CCCCOC(=O)Nc1cc(Cl)ccc1C | 1 | / | 10.6 | -0.4 | 0.9 | 0.352 | / | / | /
Cc1ccc(C(=O)CSc2nc(C)cc(=O)[nH]2)cc1 | 0.7 | / | 12.0 | 32.0 | 0.9 | 0.852 | / | / | /
CCOC(=O)c1cc(-c2ccc(C)o2)nn1CCC#N | 1 | 5.56* | 3.6 | 4.4 | 1 | 0.149 | 19640* | 1728 | +
